Data reported in PubChem BioAssay.
Calls of active or inactive are those of the source.

Tests used:
[1] = test system: PRMT1 (protein arginine N-methyltransferase 1); test: PRMT1 binders on small-molecule microarrays, primary screen, biochemical, small-molecule microarray, 635 nm fluorescence (AID 1088); details: small-molecule microarray binding, higher = more signal;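 further: binding of Prmt1 protein to compounds spotted on small-molecule microarray slides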
[2] = yeast growth modulation, basal conditions, primary screen, YJM789 clinical isolate, OD600, 24 h (AID 1089);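 further: growth of clinical yeast isolate S. cerevisiae YJM 789 seeded 1000 cells per well; test concentration not given here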; details: S. cerevisiae YJM789 growth, higher = more signal, called active from +8 up or from −8 down
[3] = fission yeast growth modulation, primary screen, strain 972, OD600, 24 h, no modulator (AID 1090);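 further: basal condition with compound alone and no growth modifier present; test concentration not given here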; details: S. pombe 972 growth, higher = more signal, called active from +8 up or from −8 down
[4] = S. cerevisiae growth modulation with rapamycin, primary screen, strain BY4716, OD600, 96 h (AID 1091); details: higher = more signal, called active from +8 up or from −8 down; further: test concentration not given here
[5] = biological target: Torsin-1A-interacting protein 2 (Homo sapiens) (UniProt Q8NFQ8); test: LULL1 binders on small-molecule microarray, primary screen, cell lysate, human LULL1 lysate, 635/667 nm fluorescence (AID 1092); details: hLULL1 lysate binding, 635 nm fluorescence, higher = more signal;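 further: probe is lysate of COS7 cells overexpressing human LULL1; score merges per-feature 667 nm fluorescence with signal-to-noise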
[6] = E. coli growth modulation, two-sided OD650, primary screen, E. coli filamentation project, strain DRC41, 24 h (AID 1093); details: OD650, 24 h, higher = more signal, called active from +8 up or from −8 down;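 further: MC1000 strain lacking acrAB efflux and sulA so SOS filamentation is blocked; test concentration not given here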
[7] = small-molecule microarray binders of probe aLefty2, primary screen, biochemical, biotinylated probe, 635/667 nm fluorescence (AID 1094); details: higher = more signal;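 further: score merges spot fluorescence near 667 nm with spot signal-to-noise ratio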
[8] = test system: Noggin (protein binding on small-molecule microarray); test: Noggin binders on small-molecule microarray, primary screen, biochemical, 635/667 nm fluorescence (AID 1095); details: 635 nm fluorescence, higher = more signal;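 further: score merges 667 nm feature fluorescence with signal to noise over triplicate slides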
[9] = biological target: Neurogenic locus notch homolog protein 3 (Homo sapiens) (UniProt Q9UM47); test: NOTCH3 binders on small-molecule microarray, primary screen, biochemical, 635/667 nm fluorescence (AID 1096); details: NOTCH3 binding, 635 nm fluorescence, higher = more signal
[10] = small-molecule microarray binders of probe aEGFR, primary screen, biochemical, biotinylated probe, 635/667 nm fluorescence (AID 1097); details: higher = more signal;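 further: probe is a biotinylated anti-EGFR antibody binding compounds printed on slides; score combines fluorescence near 667 nm and signal to noise of each spot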
[11] = test system: Plasmodium falciparum Sir2 (PF13_0152, Sir2A); test: pfSir2 binders on small-molecule microarrays, primary screen, biochemical, small-molecule microarray, 635 nm fluorescence (AID 1098); details: small-molecule microarray binding, fluorescence 635 nm; higher = more signal;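 further: score merges spot fluorescence intensity with its signal-to-noise ratio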
[12] = small-molecule microarray binders of probe aDKK1, primary screen, biochemical, biotinylated probe, 635/667 nm fluorescence (AID 1099); details: higher = more signal;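 further: score merges 667nm spot fluorescence with signal to noise across triplicate slides; reference of the scale not given here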
[13] = small-molecule microarray binders of probe aCHRDL2, primary screen, biochemical, biotinylated probe, 635/667 nm fluorescence (AID 1100); details: higher = more signal
[14] = splicing luciferase reporter signal modulators, primary screen, spliceosome inhibition project, cell-based, HEK293, splice +/- reporter (AID 1101); details: luminescence, 24 h, higher = more signal, called active from +8 up or from −8 down;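 further: HEK293 cells carrying a splicing-competent luciferase reporter gene; test concentration not given here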
[15] = biological target: Fibroblast growth factor 10 (Homo sapiens) (UniProt O15520); test: FGF10 binders on small-molecule microarrays, primary screen, biochemical, small-molecule microarray, 635 nm fluorescence (AID 1102); details: FGF10 binding, fluorescence 635 nm, higher = more signal
[16] = test system: glycogen synthase kinase-3 (GSK3A per assay name; protocol says GSK3B); test: GSK3 binders on small-molecule microarrays, primary screen, biochemical, small-molecule microarray, 635 nm fluorescence, GSK3A (AID 1103); details: small-molecule microarray binding, fluorescence 635 nm; higher = more signal; further: the record names both GSK3A and GSK3B
[17] = biological target: Epidermal growth factor receptor (Homo sapiens) (UniProt P00533); test: EGFR binders on small-molecule microarrays, primary screen, biochemical, small-molecule microarray, 635 nm fluorescence (AID 1104); details: EGFR binding, higher = more signal;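 further: score merges 667 nm emission intensity with spot signal to noise over triplicate slides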
[18] = biological target: Follistatin-related protein 3 (Homo sapiens) (UniProt O95633); test: FSTL3 binders on small-molecule microarrays, primary screen, biochemical, small-molecule microarray, 635 nm fluorescence (AID 1105); details: FSTL3 binding, higher = more signal;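 further: score merges emission near 667 nm and signal to noise per printed spot across three slides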
[19] = biological target: Dickkopf-related protein 1 (Homo sapiens) (UniProt O94907); test: DKK1 binders on small-molecule microarrays, primary screen, biochemical, small-molecule microarray, 635 nm fluorescence scan (AID 1106); details: DKK1 binding, higher = more signal;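 further: score merges emission near 667 nm with signal to noise over three replicate slides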
[20] = test system: Inhibin beta A chain (activin A); test: INHBA (activin A) binders on microarrays, primary screen, biochemical, small-molecule microarray, 635 nm fluorescence scan (AID 1107); details: small-molecule microarray binding, higher = more signal;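 further: mouse activin A protein probed at 4.33 µg/mL on printed slides; score merges bound-protein fluorescence near 667 nm with spot signal-to-noise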

Sequence of Neurogenic locus notch homolog protein 3 (Homo sapiens) (Q9UM47 whole entry, looked up): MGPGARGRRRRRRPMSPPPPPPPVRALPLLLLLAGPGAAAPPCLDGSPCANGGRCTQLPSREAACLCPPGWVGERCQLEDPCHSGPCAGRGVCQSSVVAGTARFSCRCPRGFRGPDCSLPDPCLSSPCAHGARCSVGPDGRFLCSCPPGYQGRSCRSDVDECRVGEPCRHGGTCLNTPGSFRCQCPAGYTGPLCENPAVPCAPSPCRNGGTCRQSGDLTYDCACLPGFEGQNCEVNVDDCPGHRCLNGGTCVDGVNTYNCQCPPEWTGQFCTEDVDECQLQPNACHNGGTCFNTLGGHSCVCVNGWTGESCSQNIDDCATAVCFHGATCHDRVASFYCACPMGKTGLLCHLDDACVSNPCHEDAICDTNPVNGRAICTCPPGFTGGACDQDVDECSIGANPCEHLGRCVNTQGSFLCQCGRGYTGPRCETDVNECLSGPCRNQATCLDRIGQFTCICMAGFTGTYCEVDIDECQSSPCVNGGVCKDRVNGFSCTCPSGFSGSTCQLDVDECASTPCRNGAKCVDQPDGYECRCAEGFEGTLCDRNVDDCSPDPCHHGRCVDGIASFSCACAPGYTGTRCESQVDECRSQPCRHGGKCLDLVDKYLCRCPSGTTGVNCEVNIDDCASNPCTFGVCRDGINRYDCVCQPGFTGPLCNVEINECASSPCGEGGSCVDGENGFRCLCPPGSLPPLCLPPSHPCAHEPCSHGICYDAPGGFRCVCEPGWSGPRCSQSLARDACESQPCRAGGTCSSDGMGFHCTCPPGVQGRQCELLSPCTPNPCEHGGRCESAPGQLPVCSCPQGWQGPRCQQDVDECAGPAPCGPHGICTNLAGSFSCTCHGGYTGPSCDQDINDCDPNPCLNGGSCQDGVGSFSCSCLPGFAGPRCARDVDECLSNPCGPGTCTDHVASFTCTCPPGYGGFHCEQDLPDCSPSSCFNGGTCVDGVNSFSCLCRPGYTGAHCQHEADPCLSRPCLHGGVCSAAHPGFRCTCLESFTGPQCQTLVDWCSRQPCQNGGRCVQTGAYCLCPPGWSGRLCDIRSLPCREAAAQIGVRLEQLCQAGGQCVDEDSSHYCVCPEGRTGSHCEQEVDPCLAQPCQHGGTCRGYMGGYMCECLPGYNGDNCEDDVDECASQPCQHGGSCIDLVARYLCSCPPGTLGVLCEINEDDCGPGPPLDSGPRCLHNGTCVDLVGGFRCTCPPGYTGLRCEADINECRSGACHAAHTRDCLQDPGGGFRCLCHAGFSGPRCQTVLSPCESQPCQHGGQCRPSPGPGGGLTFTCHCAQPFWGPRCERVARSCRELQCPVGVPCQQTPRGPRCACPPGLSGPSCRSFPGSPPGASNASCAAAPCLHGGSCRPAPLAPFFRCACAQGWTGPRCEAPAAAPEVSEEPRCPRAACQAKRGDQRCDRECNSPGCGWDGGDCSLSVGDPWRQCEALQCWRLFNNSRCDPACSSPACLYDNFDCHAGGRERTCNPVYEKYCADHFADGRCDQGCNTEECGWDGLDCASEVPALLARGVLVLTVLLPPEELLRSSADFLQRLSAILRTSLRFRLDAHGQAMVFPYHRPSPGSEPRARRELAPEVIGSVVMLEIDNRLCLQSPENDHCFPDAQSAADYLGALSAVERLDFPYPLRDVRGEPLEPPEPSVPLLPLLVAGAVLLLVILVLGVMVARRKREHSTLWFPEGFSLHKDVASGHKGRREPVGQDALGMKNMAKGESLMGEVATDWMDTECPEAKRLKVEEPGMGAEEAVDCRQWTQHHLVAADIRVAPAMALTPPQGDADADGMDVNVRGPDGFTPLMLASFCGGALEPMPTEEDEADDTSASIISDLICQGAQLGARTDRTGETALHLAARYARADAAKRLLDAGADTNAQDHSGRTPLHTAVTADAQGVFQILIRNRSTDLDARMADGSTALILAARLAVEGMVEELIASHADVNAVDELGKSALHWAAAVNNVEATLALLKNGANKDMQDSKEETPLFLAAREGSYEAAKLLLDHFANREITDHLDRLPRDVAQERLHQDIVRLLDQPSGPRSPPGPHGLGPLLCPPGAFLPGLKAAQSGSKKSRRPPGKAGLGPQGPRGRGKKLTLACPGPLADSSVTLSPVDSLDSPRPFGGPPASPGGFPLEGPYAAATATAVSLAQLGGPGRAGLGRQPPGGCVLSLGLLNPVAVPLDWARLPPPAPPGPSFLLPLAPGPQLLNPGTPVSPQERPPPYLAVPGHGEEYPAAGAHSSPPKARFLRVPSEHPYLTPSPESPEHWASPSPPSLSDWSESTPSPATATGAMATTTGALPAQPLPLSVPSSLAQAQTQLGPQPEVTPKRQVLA
Sequence of Fibroblast growth factor 10 (Homo sapiens) (O15520 whole entry, looked up): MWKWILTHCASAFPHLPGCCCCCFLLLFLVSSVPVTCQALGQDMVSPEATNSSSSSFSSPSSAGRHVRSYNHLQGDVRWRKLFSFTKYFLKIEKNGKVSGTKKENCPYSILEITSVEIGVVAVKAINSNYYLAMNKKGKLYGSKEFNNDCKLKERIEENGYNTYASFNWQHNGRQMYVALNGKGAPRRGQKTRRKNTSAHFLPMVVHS
Sequence of Follistatin-related protein 3 (Homo sapiens) (O95633 whole entry, looked up): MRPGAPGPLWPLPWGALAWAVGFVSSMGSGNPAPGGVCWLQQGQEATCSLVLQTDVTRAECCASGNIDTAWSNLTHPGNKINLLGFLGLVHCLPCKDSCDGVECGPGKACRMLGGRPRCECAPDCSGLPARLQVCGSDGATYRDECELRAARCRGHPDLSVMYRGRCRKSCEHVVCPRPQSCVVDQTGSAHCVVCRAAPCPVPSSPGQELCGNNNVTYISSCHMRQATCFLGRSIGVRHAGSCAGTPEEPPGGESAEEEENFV
Sequence of Dickkopf-related protein 1 (Homo sapiens) (O94907 whole entry, looked up): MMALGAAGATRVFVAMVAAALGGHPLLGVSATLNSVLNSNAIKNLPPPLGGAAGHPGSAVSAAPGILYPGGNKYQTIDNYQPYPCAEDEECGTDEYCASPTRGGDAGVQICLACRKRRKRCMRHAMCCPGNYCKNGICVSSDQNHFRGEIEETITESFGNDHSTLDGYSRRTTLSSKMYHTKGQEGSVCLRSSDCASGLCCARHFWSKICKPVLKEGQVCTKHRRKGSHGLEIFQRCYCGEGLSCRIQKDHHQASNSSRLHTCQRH
Sequence of Epidermal growth factor receptor (Homo sapiens) (P00533 whole entry, looked up): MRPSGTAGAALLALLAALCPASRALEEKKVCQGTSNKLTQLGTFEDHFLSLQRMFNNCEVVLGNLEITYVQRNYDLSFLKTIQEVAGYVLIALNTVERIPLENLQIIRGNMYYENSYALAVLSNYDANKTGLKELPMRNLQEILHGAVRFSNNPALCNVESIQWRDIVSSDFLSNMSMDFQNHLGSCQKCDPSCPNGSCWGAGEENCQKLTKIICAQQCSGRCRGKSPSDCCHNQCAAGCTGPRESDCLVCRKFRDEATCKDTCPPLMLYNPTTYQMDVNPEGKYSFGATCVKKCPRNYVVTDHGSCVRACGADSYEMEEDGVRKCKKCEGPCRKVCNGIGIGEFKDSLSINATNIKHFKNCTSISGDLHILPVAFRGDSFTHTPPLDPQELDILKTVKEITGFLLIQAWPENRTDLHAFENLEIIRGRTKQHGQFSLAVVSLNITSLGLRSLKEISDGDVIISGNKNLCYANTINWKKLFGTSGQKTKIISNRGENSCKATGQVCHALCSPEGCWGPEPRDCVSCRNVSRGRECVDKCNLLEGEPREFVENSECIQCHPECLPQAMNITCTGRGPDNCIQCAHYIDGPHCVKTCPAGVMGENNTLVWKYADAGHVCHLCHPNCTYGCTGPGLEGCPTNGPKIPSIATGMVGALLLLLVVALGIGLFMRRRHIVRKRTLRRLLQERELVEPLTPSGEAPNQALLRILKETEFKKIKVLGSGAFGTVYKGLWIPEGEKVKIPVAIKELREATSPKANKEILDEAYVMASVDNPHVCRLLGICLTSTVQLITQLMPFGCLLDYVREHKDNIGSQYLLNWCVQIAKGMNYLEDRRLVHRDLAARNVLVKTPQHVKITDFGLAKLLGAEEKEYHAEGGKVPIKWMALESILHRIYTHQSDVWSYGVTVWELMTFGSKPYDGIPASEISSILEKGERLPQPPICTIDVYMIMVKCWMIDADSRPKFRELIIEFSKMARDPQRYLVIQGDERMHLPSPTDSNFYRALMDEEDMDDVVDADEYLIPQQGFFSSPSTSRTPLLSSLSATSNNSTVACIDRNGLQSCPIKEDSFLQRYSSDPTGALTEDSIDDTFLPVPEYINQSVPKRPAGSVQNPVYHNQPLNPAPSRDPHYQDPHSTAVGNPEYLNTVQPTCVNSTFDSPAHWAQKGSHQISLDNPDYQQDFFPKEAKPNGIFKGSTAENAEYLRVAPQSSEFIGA
Sequence of Torsin-1A-interacting protein 2 (Homo sapiens) (Q8NFQ8 whole entry, looked up): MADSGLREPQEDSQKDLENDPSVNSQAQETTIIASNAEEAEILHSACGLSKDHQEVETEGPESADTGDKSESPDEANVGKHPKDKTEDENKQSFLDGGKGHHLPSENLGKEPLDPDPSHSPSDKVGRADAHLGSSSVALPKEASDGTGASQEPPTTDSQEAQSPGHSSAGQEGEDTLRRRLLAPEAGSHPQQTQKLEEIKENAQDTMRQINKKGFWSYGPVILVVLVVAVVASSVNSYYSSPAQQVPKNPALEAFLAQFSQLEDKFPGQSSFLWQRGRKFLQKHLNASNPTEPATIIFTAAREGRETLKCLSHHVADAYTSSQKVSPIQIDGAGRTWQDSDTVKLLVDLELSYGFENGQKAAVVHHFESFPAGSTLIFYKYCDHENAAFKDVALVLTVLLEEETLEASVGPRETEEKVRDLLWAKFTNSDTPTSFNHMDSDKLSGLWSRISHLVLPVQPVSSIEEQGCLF

SMILES	composite z-score [1]	z-score [2]	z-score [3]	z-score [4]	composite z-score [5]	z-score [6]	composite z-score [7]	composite z-score [8]	composite z-score [9]	composite z-score [10]	composite z-score [11]	composite z-score [12]	composite z-score [13]	z-score [14]	composite z-score [15]	composite z-score [16]	composite z-score [17]	composite z-score [18]	composite z-score [19]	composite z-score [20]
COCCOC(=O)N1C(=O)[C@@]2(c3cc(C#CCNC(N)=O)ccc31)[C@H](C(=O)Nc1nc3ccccc3s1)[C@H]1C(=O)O[C@H](c3ccccc3)[C@H](c3ccccc3)N1[C@@H]2c1ccccc1OCCO	1.56	0.236 (inactive)	1.81 (inactive)	3.17 (inactive)	1.11	1.17 (inactive)	0.146	1.14	0.907	0.359	0.678	0.376	0.812	-0.549 (inactive)	1.38	0.392	0.597	1.05	0.397	1.22
C=CCOC(=O)[C@@H]1[C@H]2C(=O)O[C@H](c3ccccc3)[C@H](c3ccccc3)N2[C@H](c2ccc(OCCOC(=O)[C@H]3C[C@H]4C(=O)N5CCC[C@H]5C(=O)N4[C@H]3c3cccc(OCCO)c3)cc2)[C@@]12C(=O)Nc1ccc(I)cc12	1.53	1.3 (inactive)	2.38 (inactive)	4.79 (inactive)	1.6	-0.333 (inactive)	-0.0125	1.52	1.11	0.0238	1.56	-0.0777	0.0879	0.388 (inactive)	1.05	1.24	1.08	1.42	1.06	-0.0842
O=C1C[C@@](C(=O)O)(c2ccc([N+](=O)[O-])cc2)[C@@H](c2ccc(CO)cc2)N1C1CCCCC1	1.54	1.24 (inactive)	-1.36 (inactive)	1.05 (inactive)	3.12	0.397 (inactive)	0.0909	0.333	1.15	-0.0409	0.869	0.366	0.495	0.185 (inactive)	0.869	0.582	0.369	1.1	0.649	0.633
COc1ccc([Si](C)(C)[C@H]2[C@H](CCO)O[C@@]3(C(=O)N(Cc4cccc(N5C(=O)c6ccccc6Oc6ccccc65)c4)c4ccccc43)[C@@H]2C)cc1	0.891	2.14 (inactive)	-0.506 (inactive)	23.1 (active)	1.51	1.03 (inactive)	-0.118	-0.202	0.451	-0.108	0.742	-0.109	-0.236	-1.93 (inactive)	0.396	-0.479	0.111	-0.628	-0.0781	0.212
C=CC[C@@]1(C(=O)N(C)C)N=C(c2ccc(OCCCO)cc2)O[C@@H]1c1ccccc1CN=[N+]=[N-]	1.55	-0.127 (inactive)	-0.0815 (inactive)	-0.64 (inactive)	3.33	1.42 (inactive)	0.264	1.77	1.07	0.538	0.964	1.19	1.13	-0.475 (inactive)	1.42	1.33	0.493	1.38	0.488	1.23
